Results reported in PubChem BioAssay AID493131 (Broad Institute, 2011).
The campaign covered roughly 340,000 compounds. About 3,300 (0.97%) were called active.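 How the source made its calls: active means mean activation above about 17%, with every replicate also reaching it (limit read from the data, passing the limit was not always enough); inconclusive means only one of the two conditions met; inactive means the rest.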 The list comes from a sample in which actives are over-represented; it also holds similar structures and randomly drawn compounds.

target: Protein FosB (Mus musculus) (UniProt P13346); test: activators of delta FosB homodimer, primary screen, biochemical, fluorescence polarization, TAMRA-CDK5 oligo, single point (AID 493131); conditions: purified delta FosB, at 25 µM, active compounds read high, percent of positive-control signal above neutral wells;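 further: fluorescence polarization rise as delta FosB binds a TAMRA Cdk5 AP-1 oligo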
Sequence (P13346 whole entry, looked up): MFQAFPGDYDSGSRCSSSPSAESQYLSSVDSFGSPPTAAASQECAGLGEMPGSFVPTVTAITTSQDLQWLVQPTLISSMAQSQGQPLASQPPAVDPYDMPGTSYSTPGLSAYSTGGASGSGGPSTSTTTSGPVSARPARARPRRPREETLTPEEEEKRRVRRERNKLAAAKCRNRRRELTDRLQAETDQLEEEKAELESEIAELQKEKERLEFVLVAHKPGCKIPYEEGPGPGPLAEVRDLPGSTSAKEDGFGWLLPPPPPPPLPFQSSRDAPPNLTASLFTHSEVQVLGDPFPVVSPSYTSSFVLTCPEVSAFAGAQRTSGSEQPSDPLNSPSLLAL

activation, inactive:
O=C(Nc1ccc(Br)cn1)C1CCN(S(=O)(=O)c2cccs2)CC1 0.962%
COc1cc(-c2nnc(Cn3cc(C(F)(F)F)ccc3=O)o2)cc(OC)c1OC -9.47%
O=C1/C(=C/c2ccc3c(c2)OCO3)Oc2cc(OCC(=O)N3CC(O)C[C@H]3C(=O)O)ccc21 (some centres not stated) -7.81%
CN(CC(O)COc1ccc(S(=O)(=O)N2CCOCC2)cc1Cl)C1CCCCC1 (configuration not stated) -9.15%
CCN1C(=NCCc2cccnc2)N[C@@H](c2ccccc2)C(C(=O)OC)=C1C -0.917%
COc1ccc(S(=O)(=O)N(CC(=O)N/N=C/c2ccc(C(=O)O)cc2)Cc2ccccc2)cc1OC -11.9%
CCCC(=O)N(CCN1CCOCC1)c1nc2ccc(OCC)cc2s1 1.55%
COc1ccccc1-n1c(=S)[nH]c2c(sc(=S)n2-c2ccc(C)cc2C)c1=O -9.95%
COc1ccccc1OCC(O)CN1CCOCC1 (configuration not stated) -1.24%
CC(=O)Nc1ccc(S(=O)(=O)N2CCC(NC(=O)c3ccccc3)CC2)cc1 3.46%
CCC(=O)NC(Nc1cc(C)ccn1)(C(F)(F)F)C(F)(F)F -2.53%
O=C(CSc1nnc(Cn2cnc3ccccc32)o1)c1ccccc1 -10.9%
O=C(c1cccc(N2CCCC2=O)c1)N1CCOCC1 -2.25%
Cc1cccc([C@@H]2[C@@H]3C(=O)N(Cc4ccccc4)C(=O)[C@@H]3[C@]3(Cc4ccc(Cl)cc4)C(=O)N(c4cccc(Cl)c4)C(=O)N23)c1 -7.94%
COc1cccc(NC(=O)COC(=O)CCOc2ccccc2OC)c1 2.67%
NN=C(NN=Cc1ccccc1)c1ccccc1 -14.8%
C=CCn1c2ccccc2c2nnc(SCc3[nH]c(=O)[nH]c3C(=O)CCCCC(=O)OCC)nc21 -0.527%
CC(=O)Nc1ccc(S(=O)(=O)N2CCN(CCCOc3cc(C)ccc3C)CC2)cc1 0.131%
COc1ccc(OC)c(NC(=O)Cn2c(=O)oc3ccccc32)c1 -3.42%
CN1CCN(CCCNC(=O)c2cc3c(=O)oc4ccccc4c3s2)CC1 -39.5%
CC(=O)c1ccc(S(=O)(=O)N2CCC(Oc3ccc(-n4cnnn4)cc3)CC2)cc1 12.7%
O=C(Nc1ccc(S(=O)(=O)Nc2ccccn2)cc1)c1ccccc1 -2.22%
CC(NC(=O)c1cccc(S(=O)(=O)N2CCc3ccccc3C2)c1)c1ccco1 (configuration not stated) 7.07%
Cc1ccc(SCC(=O)Nc2ccc3c(c2)OCCO3)cc1 -1.62%
COc1cc(C2C(C(=O)Nc3ccccc3OC)=C(C)Nc3ncnn32)ccc1O (configuration not stated) -9.43%
COc1ccccc1OCC(=O)Nc1ccccc1C(=O)NC1CC1 -0.401%
COc1ccccc1N1CCN(C(=O)c2cc(=O)c3cc(C)cc(C)c3o2)CC1 -12.4%
CC(NS(=O)(=O)c1ccc(Cl)cc1)C(=O)Nc1ccc2c(c1)OCCO2 (configuration not stated) 1.9%
O=C(CCN1CCc2ccccc2C(O)(c2ccccc2)C1)c1ccc2c(c1)OCCO2 (configuration not stated) 1.68%
CC1CCCCC1NC(=O)/C(C#N)=C/C=C/c1ccccc1[N+](=O)[O-] (configuration not stated) -2.37%
CC(=O)Nc1ccc(Nc2c([N+](=O)[O-])cc(S(C)(=O)=O)cc2[N+](=O)[O-])cc1 9.05%
O=C(O)c1cccnc1NC1CCCC1 1.59%
COC(=O)c1ccc(NC(=O)CSc2nc(N)c(NC(=O)c3ccc(Br)o3)c(=O)[nH]2)cc1 10.1%
O=C1CC(c2ccccc2)C(=O)N1c1cccc(O)c1 (configuration not stated) 0.8%
O=C(COc1ccccc1)Nc1nonc1NC(=O)COc1ccccc1 1.39%
O=C(Nn1cnc2ccccc2c1=O)c1ccc(F)cc1Cl -11%
COc1ccc(C)cc1NC(=O)CSc1cccc[n+]1[O-] 6.31%
COCCNC(=O)c1snc2ccc(Cl)cc12 -8.32%
COc1ccc(NC(=O)CCC(=O)N2CCN(S(=O)(=O)c3ccc(C)cc3)CC2)c(OC)c1 -2.45%
O=C(Cc1ccc(Cl)cc1)c1ccccc1 -2.82%
COc1ccc(CCNC(=O)C2CCCN2C(=O)Nc2ccccc2)cc1OC (configuration not stated) 1.24%
CCOc1ccc2[nH]c(C(=O)N/N=C/c3cccc(OC)c3OC)cc2c1 -5.75%
O=C(Nc1nnc(C2COc3ccccc3O2)o1)c1ccc(F)cc1 (configuration not stated) 1.05%
O=C(O)c1ccccc1C(=O)NC1=NN(c2ccccc2)CC1 -3.52%
COc1ccc(OC)c(NC(=O)C2CCCN2S(=O)(=O)c2cccc3nsnc23)c1 (configuration not stated) -12.4%
C=CCNC(=O)c1cc(-c2ccccc2O)on1 -2.37%
N#Cc1ccccc1S(=O)(=O)N1CCN(C(=O)c2cc(-c3ccccc3)nn2-c2ccccc2)CC1 1.25%
COc1ccc(Br)cc1C(=O)Nc1cccc(C)c1C 6.11%
COc1ccc(C(=O)Nc2c(N)nc(SCC(=O)N3CCC(C)CC3)[nH]c2=O)cc1OC -3.09%
CCc1ccccc1NC(=O)CN(C)C(=O)c1cc(C2CC2)nn1-c1ccccc1 -9.06%
Cc1ccc(NC(=O)/C(=C\c2ccccc2)NC(=O)c2ccco2)cc1 10.9%
COc1cc(C(=O)NC2CCN(Cc3ccccc3)CC2)cc(Cl)c1OC(C)C -2.75%
COc1ccccc1CNC(=O)c1cc(=O)c2ccccc2o1 -8.74%
Cc1cc(=O)oc2cc(OC(C)C(=O)Nc3ccc(N4CCOCC4)cc3)ccc12 (configuration not stated) 14.2%
Cc1cccc(C)c1NC(=O)c1ccc(CN2CCc3ccccc3C2)cc1 5.39%
COC(=O)c1cc(C(=O)N(Cc2ccccc2)c2ccccn2)cc([N+](=O)[O-])c1 -5.79%
Cc1cccc(Nc2nc(NCCO)nc(N3CCCC3)n2)c1 2.75%
CC(=O)Nc1sc2c(c1C(c1cccc(F)c1)N1CCN(CCO)CC1)CCCC2 (configuration not stated) -12.2%
CCOc1ccccc1-n1c(SCC(=O)NCc2ccco2)nnc1-c1ccncc1 -2.73%
Cn1c(=O)n(C)c2cc(/C=N/NC(=O)c3cccc(Br)c3)ccc21 10.7%
O=C(NCc1ccc2c(c1)OCO2)c1cc([N+](=O)[O-])ccc1N1CCOCC1 5.71%
COc1ccc(-n2cnnc2SCC(=O)Nc2cccc([N+](=O)[O-])c2)cc1 9.7%
COc1ccc(S(=O)(=O)N2CCN(C(C)C(=O)Nc3ccc(C(C)C)cc3)CC2)cc1 (configuration not stated) -3.44%
COc1ccc(OCCCC(=O)Nc2nnc(C3CCCO3)s2)cc1 (configuration not stated) -9.89%
CCCc1cc(=O)[nH]c(SCC(=O)Nc2sc3c(c2C#N)CCCC3)n1 -10.9%
Cc1ccc(-c2nc(CS(=O)CC(=O)N3CCN(c4ncccn4)CC3)c(C)o2)cc1 (configuration not stated) -11.3%
COc1ccc(C(=O)n2nc(-c3ccc(C)cc3)nc2N)cc1OC 8.05%
O=C(O)C1C2C=CC(O2)C1C(=O)Nc1ccccn1 (configuration not stated) 2.08%
N#CC(C#N)=CN=c1ccn(Cc2ccc(Cl)cc2Cl)cc1 -0.0405%
C[C@@H]1O[C@@H](OC[C@H]2O[C@@H](Oc3c(-c4ccc(O)cc4)oc4cc(O)cc(O)c4c3=O)[C@H](O)[C@@H](O)[C@@H]2O)[C@H](O)[C@H](O)[C@H]1O -1.58%
CC(C)Sc1nc(N)nc2c1ncn2C1OC(CO)C(O)C1O (configuration not stated) -4.1%
CCCCC(NS(=O)(=O)c1ccc(C)cc1)C(=O)Oc1ccc2c3c(c(=O)oc2c1)CCC3 (configuration not stated) -11.5%

activation, active:
Nc1nonc1-n1nnc(C(=O)N/N=C/c2ccc(Cl)cc2)c1-c1ccc2c(c1)OCO2 32.2%
O=C(Nc1ccc(S(=O)(=O)N2CCc3ccccc3C2)cc1)c1ccccc1 25.5%
O=c1c2ccccc2oc2nc(C3CCCCC3)n(Cc3ccco3)c(=O)c12 34%
CCCCCCCCCCOC(=O)Cn1c(COc2cccc(OC)c2)[n+](C)c2ccccc21 28.7%
O=C(/C=C/c1ccc(F)cc1)NCCNC(=O)/C=C/c1ccc(F)cc1 53.1%
CCOc1ccc(-n2c(SCC(=O)Nc3ccc(OC)cc3)nc3sc4c(c3c2=O)CCN(C)C4)cc1 50.3%
COc1cc(OC)cc(C(=O)N[C@H](C(=O)NNC(=O)c2ccc(Br)cc2)C(C)C)c1 23.4%
O=C(N/N=C/c1cccc(Br)c1)c1ccc(N2CCCC2=O)cc1 86.6%
Cc1cccc2c1-c1sc(C(=O)NCCCN3CCc4ccccc4C3)cc1CO2 22.8%
Cc1ccc(-c2cc(C(=O)N/N=C/C=C/c3ccccc3)n[nH]2)o1 23.5%
COc1ccc(/C=C/C(=O)Nc2ccc(C34CC5CC(CC(O)(C5)C3)C4)cc2)cc1OC 51.4%
c1ccc(C2=Nc3cccc4cccc(c34)N2)cc1 28.1%
O=C(N/N=C/c1ccco1)c1ccc(NC(=O)C2CC2)cc1 31.9%
COc1ccc2c(c1)c(=O)c(C(=O)c1ccc(Cl)cc1)cn2CC(=O)Nc1ccc(F)cc1 101%
Cc1ccc(S(=O)(=O)N2CCC(Oc3ccc(-n4cnnn4)cc3)CC2)cc1 58.6%
COc1cccc(OCc2cc(/C=N/NC(=O)c3nc(Cl)c(Cl)c(N)c3Cl)ccc2OC)c1 59.2%
Cc1ccc(NC(=O)COc2ccc(/C=N\NC(=O)c3cccnc3)cc2)cc1C 82.7%
C#CCOCCOCCOCCNc1nc(N2CCN(C(=O)C(Cc3ccc(O)cc3)n3cc(C(N)CC(C)C)nn3)CC2)nc(N2CCN(C(=O)C(Cc3ccc(O)cc3)n3cc(C(N)C(C)CC)nn3)CC2)n1 (configuration not stated) 22.4%
CCCOc1ccc(C(=O)C(CCC(CNCC)C(=O)c2ccc(OCCC)cc2)CNCC)cc1 (configuration not stated) 18.7%
COc1ccc(CC(=O)Nc2ccc(C(=O)NC(C)(C)C)cc2)cc1 35.1%
